Only some compounds are listed: those with a hit (about 0.4% of all), similar ones and a draw of the others.
EPAC2 ag – qHTS for Agonist of cAMP-regulated guanine nucleotide exchange factor 4 (EPAC2): primary screen. Rap guanine nucleotide exchange factor 4 (Homo sapiens), Q8WZA2. EPAC2 activation, biochemical qHTS; response scale: 100% = 6.5 mM cAMP response. Potency, µM (doses to about 154 µM), inactives show at the top dose activation, hits mostly activators. hit rate 0.079% among 360,000. AID 720711, 2013; note: nearly all actives have a fitted effect of over 50% in size
Target sequence (Q8WZA2 whole entry, looked up): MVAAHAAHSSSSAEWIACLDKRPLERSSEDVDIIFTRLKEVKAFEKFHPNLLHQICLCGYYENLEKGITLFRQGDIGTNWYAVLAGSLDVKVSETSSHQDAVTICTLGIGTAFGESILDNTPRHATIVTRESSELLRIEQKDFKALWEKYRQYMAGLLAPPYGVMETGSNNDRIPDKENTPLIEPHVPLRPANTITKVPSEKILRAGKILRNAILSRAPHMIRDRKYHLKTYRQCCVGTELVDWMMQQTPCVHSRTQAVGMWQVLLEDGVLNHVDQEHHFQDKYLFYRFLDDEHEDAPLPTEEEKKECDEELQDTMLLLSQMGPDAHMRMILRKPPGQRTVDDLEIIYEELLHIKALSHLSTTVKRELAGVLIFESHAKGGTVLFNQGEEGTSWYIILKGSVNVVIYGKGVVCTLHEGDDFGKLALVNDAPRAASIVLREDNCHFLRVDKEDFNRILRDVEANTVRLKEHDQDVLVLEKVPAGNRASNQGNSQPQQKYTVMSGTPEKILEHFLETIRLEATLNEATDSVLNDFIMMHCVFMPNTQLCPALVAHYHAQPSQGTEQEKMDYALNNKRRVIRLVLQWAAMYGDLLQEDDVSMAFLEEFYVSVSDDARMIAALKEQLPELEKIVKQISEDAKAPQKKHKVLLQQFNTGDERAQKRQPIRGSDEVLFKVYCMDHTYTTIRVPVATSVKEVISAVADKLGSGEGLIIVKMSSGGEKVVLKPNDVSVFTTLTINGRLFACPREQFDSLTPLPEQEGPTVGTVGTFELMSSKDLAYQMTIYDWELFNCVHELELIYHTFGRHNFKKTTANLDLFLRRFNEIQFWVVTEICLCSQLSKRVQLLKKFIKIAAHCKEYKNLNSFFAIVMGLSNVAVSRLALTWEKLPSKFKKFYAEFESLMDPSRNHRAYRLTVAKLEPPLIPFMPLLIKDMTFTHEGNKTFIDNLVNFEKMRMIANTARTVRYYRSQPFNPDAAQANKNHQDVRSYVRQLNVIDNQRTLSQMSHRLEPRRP
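Compounds were titrated in qHTS against a Rap1B-BODIPY-GDP (250 nM) complex with EPAC2 (100 nM) and GDP (50 uM). BODIPY-GDP release tracked at 480/540 nm over 30 min at room temperature, normalized to 6.5 mM cAMP.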
EPAC1 agonist – qHTS for Agonist of cAMP-regulated guanine nucleotide exchange factor 3 (EPAC1): primary screen | Rap guanine nucleotide exchange factor 3 (Homo sapiens), O95398 | EPAC1 agonist qHTS, biochemical assay; response scale: 100% = response to 6.5 mM cAMP | Potency, µM (highest dose often 154 µM), for inactives: top-dose activation, most hits filed as activators | hit rate 0.073% among 360,000; note: nearly all actives have a fitted effect of over 60% in size
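Normalized to 6.5 mM cAMP, activity reflects EPAC1-catalysed release of BODIPY-GDP from Rap1B, followed kinetically over 30 min at 480 nm excitation, 540 nm emission. Reaction contained 100 nM EPAC1, 250 nM Rap1B-BODIPY-GDP, 50 uM GDP.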
EPAC1 antag – qHTS for Antagonist of cAMP-regulated guanine nucleotide exchange factor 3 (EPAC1): primary screen; EPAC1 GEF assay, Rap1b-BODIPY-GDP exchange fluorescence; Potency, µM (titrated, usually from 115 µM), for the others: at the highest dose activity change, negative = inhibition, actives largely listed as inhibitors; hit rate 0.14% among 360,000; AID 720709, 2013;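 note: plate controls were vehicle for no effect and positive control for full effect; nearly all actives have a fitted effect of over 50% in size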
ERG Ets-DNA blk – qHTS for Small Molecule Inhibitors of the ERG Ets/DNA interaction | AID 624246, 2012 | Potency, µM (series often up to 76.9 µM), for the others: at the highest dose FP activity, negative = inhibition, most hits filed as inhibitors | Transcriptional regulator ERG (Homo sapiens), P11308 | fluorescence polarization, His-ERG Ets domain / labelled DNA | hit rate 0.028% among 370,000; active = well fitted inhibition curve with a large enough effect in the polarisation, with a control signal flat; inconclusive = small, poorly fitted or top-dose-only effect, or effect the other way, or a change in a side signal; inactive = no such curve, though single readings can be large or run the other way; the % refers to the polarisation;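 note: polarization taken with two DNA probes labelled with fluorescein and Texas red; % of control where 0% means no effect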
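His-tagged ERG Ets domain (1 uM in the protein solution; 300mM KCl, 50mM Tris-HCl, 1mM EDTA, 1mM DTT, pH 7.5) received compound, then a probe mix of 5 nM fluorescein-DNA and 100nM Texas-615-DNA. Fluorescence polarization was read for both dyes.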
RGS4 inhibitor – Inhibitors of Regulator of G Protein Signaling (RGS) 4: qHTS; Regulator of G-protein signaling 4 (Homo sapiens), P49798; Transcreener GDP fluorescence polarization, RGS4-accelerated GTP hydrolysis; Potency, µM (series often up to 114 µM), inactives show top-dose activity change, negative = inhibition, usual class: inhibitors; hit rate 0.039% among 390,000; note: % is set by controls: 0 for no effect and ±100 for the full control effect; nearly all actives have a fitted effect of over 75% in size
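MLSMR compounds (23 nl, pin-transferred) preincubated 10 min at room temperature with a 500nM (2x) first reagent, then RGS4 at 900nM (2x) plus Transcreener GDP mix added; fluorescence polarization (620/688 nm) read before and after 90 min at 30 °C.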
EPAC2 antag – qHTS for Antagonist of cAMP-regulated guanine nucleotide exchange factor 2 (EPAC2): primary screen. Rap guanine nucleotide exchange factor 4 (Homo sapiens), Q8WZA2. EPAC2 GEF exchange of Rap1B-BODIPY-GDP, fluorescence. Potency, µM (titrated, usually from 114 µM), without a hit: top-dose activity, negative = inhibition, hits mostly inhibitors. hit rate 0.18% among 360,000. AID 720708, 2013; note: % is set by controls: 0 for no effect and ±100 for the full control effect; nearly all actives have a fitted effect of over 45% in size
* marks the source's active call; other numbers are inactive results; i = inactive; ? = inconclusive; nt = no result shown; [ ] = dose if it differs, or a comment. Unless noted, calls come from the whole dose curve; as a rule, active = well fitted curve in the direction sought with a large enough effect; inconclusive = small, poorly fitted or top-dose-only effect, or another doubt; inactive = no such curve, though single readings can be large; an effect the other way counts as inactive or inconclusive. Potency is the fitted concentration of half-maximal effect.

SMILES	EPAC2 ag	EPAC1 agonist	EPAC1 antag	ERG Ets-DNA blk	RGS4 inhibitor	EPAC2 antag
COc1ccc(N2CCN(C(=O)CCc3ccccc3OC)CC2)cc1	10%	-172%	89µM*	6%	5%	1%
O=C(Cn1c(=O)n(Cc2ccco2)c(=O)c2ccccc21)Nc1ccc(Cl)cc1Cl	nt	nt	nt	8%	-6%	nt
CC1=NN(c2ccccc2)C(=O)/C1=C\c1ccc(Oc2ccc([N+](=O)[O-])cc2[N+](=O)[O-])cc1	3%	11%	79µM*	0%	?	2%
CCOc1ccc(CCNC(=O)Cn2ncn3c(cc4sc(C)cc43)c2=O)cc1OCC	nt	nt	nt	-1%	6%	nt
CCC(=O)N1CCc2cc(OC)c(OC)cc2C1COc1ccc(F)cc1 (stereo not given)	11%	6%	8%	0%	-23%	14µM*
NC(=S)N/N=C/c1ccccc1O	6%	3%	8%	1%	-8%	5%
Cc1cccc(C)c1OCC(=O)Nc1ccccc1N1CCCCC1	7%	-2%	1%	21%	-11%	10µM*
O=S(=O)(c1cccc(Br)c1)N1CCN(c2nc(-c3cccs3)nc3ccccc23)CC1	nt	nt	nt	nt	28%	nt
CCN(CC)c1ccc(NC(=O)Cn2nc(C)n3cccc3c2=O)c(C)c1	nt	nt	nt	0%	-17%	nt
COc1ccc2oc(C(=O)Nc3ccc(N4CCOCC4)cc3)c(C)c2c1	-2%	63µM*	?	-7%	-10%	10%
CCOC(=O)C1CCCN(C(=O)c2ccc3[nH]c4c(c3c2)CC(C)CC4)C1 (stereo not given)	-4%	-3%	-21%	nt	24%	-16%
CC1CCN(S(=O)(=O)c2cc(C(=O)NCc3ccc(N(C)C)cc3)n(C)c2)CC1	nt	nt	nt	-6%	9%	nt
COc1ccc(NC(=O)c2csc3c2CCCC3)cc1	7%	-1%	9%	2%	-1%	6%
CCN(CC)c1ccc2c(-c3ccc(S(=O)(=O)O)cc3S(=O)(=O)[O-])c3ccc(=[N+](CC)CC)cc-3oc2c1	?	63µM*	32%	i	?	?
O=S(=O)(O)c1cc(O)c2cc(Nc3ccccc3)ccc2c1	4%	8%	?	0%	?	-6%
CCCN1C(=O)S/C(=C/c2ccc(N3CCOCC3)o2)C1=O	112µM*	79µM*	42%	23%	?	22%
CC(C)(C)c1cc(-c2csc(Nc3ccccc3)[n+]2Cc2ccc(C(=O)O)cc2)cc(C(C)(C)C)c1O	-10%	-1%	79µM*	-7%	-29%	-23%
O=C1Nc2ccccc2/C1=N\N=C\c1ccc(O)c(O)c1	-9%	2%	40µM*	13%	5%	-16%
O=C(/C=C/c1ccc(-c2ccccc2[N+](=O)[O-])o1)c1ccco1	12%	4%	50µM*	5%	-22%	0%
CCN(CC)S(=O)(=O)c1ccc(C(=O)NCc2ccc3c(c2)cc(C)n3C)cc1	-1%	0%	-11%	32µM*	-13%	7%
COC(=O)c1cc(C(=O)c2ccccc2)n2c(=O)/c(=C\N(C)C)sc12	19%	5%	-25%	-4%	-5%	-1%
O=c1cc(-c2ccccc2)nc2c(-c3ccccc3)c(C(F)(F)F)[nH]n12	-5%	-5%	?	5%	-17%	18µM*
COC(=O)CSc1nc(C)cc(Oc2ccccc2)n1	10%	-25%	50µM*	3%	13%	-12%
COc1ccc(S(=O)(=O)NC(CCSC)C(=O)NC2CCCCC2)cc1 (stereo not given)	0%	-47%	50µM*	-6%	-11%	2%
CC(=O)/C=C/c1ccc(C)o1	-1%	-7%	14%	10%	-39%	17%
SMILES	EPAC2 ag	EPAC1 agonist	EPAC1 antag	ERG Ets-DNA blk	RGS4 inhibitor	EPAC2 antag
O=C1/C(=C/c2cccnc2)SC(=S)N1Cc1ccco1	11%	0%	-1%	45%	?	-2%
CCCCn1c(NC(=O)c2ccco2)c(S(=O)(=O)c2ccc(C)cc2)c2nc3ccccc3nc21	10%	-3%	-13%	-9%	-5%	-16%
Oc1ccc(NCc2ccccc2OCc2ccccc2F)cc1	26%	16%	79µM*	?	?	-8%
Cc1cccc(NC(=O)CSCC(=O)N(C)CCOc2ccc(Cl)cc2)c1	9%	50µM*	-12%	-4%	20%	-7%
CCOC(=O)c1oc2c(c1C)-c1nn(Cc3cccc(Cl)c3)cc1CC2	nt	nt	nt	-4%	-17%	nt
Cc1cccc(CNC(=O)C(=O)Nc2ccccc2C)c1	nt	nt	nt	-2%	9%	nt
CCOc1ccc(C(=O)Nc2ccc(OCc3cc(=O)n4cccc(C)c4n3)cc2)cc1	nt	nt	nt	1%	8%	nt
O=C(Nc1ccc(N2CCOCC2)cc1)c1cccc2c(Br)cccc12	7%	8%	1%	-5%	-1%	5%
COC(=O)C(C)Sc1ncnc2c1c(-c1ccccc1)cn2-c1ccc(F)cc1 (stereo not given)	nt	nt	nt	0%	-17%	nt
CCNc1nc(C#N)nc(Nc2ccccc2)n1	nt	nt	nt	nt	2%	nt
CCCCNC(=O)Cn1c(SCc2cccc(F)c2)nc2ccncc21	nt	nt	nt	nt	-14%	nt
COc1cc(/C=C2/NC(=O)NC2=O)cc(Br)c1OCc1ccc(C(=O)O)cc1	-1%	18%	79µM*	3%	-27%	11%
O=C1NC(=S)S/C1=C\c1ccc(SCc2ccco2)o1	9%	10%	?	72%	-113%	45µM*
CCOc1ccc(-c2nnc(SCC(=O)Nc3cc(C)ccc3OC)o2)cc1	nt	nt	nt	4%	-36%	nt
O=C(Nc1ccccc1Cl)c1cc(S(=O)(=O)N2CCCCC2)ccc1N1CCOCC1	11%	13%	-6%	3%	33%	-10%
Cc1ccc(CNC(=O)CSc2nc3c(sc4ccccc43)c(=O)n2CCCOC(C)C)cc1	nt	nt	nt	-4%	-4%	nt
